Measured values reported in PubChem BioAssay AID504321 (NMMLSC, 2011).
The source made the active and inactive calls.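 How the source made its calls: active means GFP response vs DMSO above 150% with enough events counted; inconclusive means fewer than 70 events counted for a yeast strain; inactive means the rest.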

Assay: yeast MEP2-GFP fusion level changes, TOR pathway – flow cytometry, third cherry pick, S. cerevisiae, confirmation (AID 504321);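 further: median per-cell GFP fluorescence by flow cytometry across all yeast cells; ratio of sample to DMSO median GFP so 100% equals the DMSO level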
Conditions: S. cerevisiae MEP2-GFP strain, 3 h, at 10 µM, hits give high values

GFP response vs DMSO, inactive:
Brc1ccc2ncnc(NCc3ccccc3)c2c1 105%
CC(=O)Nn1cnc2c(c1=O)C1(CCCCC1)Cc1ccccc1-2 114%
Cc1cc(C)c2ccc(N)nc2c1O 108%
CS(=O)(=O)c1nc(-c2ccc(F)cc2)cc(C(F)(F)F)n1 133%
COC(=O)COc1c(Cl)cc(Cl)c2ccc(C)nc12 118%
COC(=O)c1cc(=O)c2cccc(OC)c2[nH]1 110%
Cc1nc(Nc2ccc(Cl)cc2)c(C#N)c(=O)[nH]1 108%
Cc1ccc(C(=O)Nc2nc(-c3ccccn3)cs2)o1 103%
O=C(O)c1ccc2cccc(O)c2n1 110%
Cc1ccc(Nc2nc(N)[nH]c(=O)c2N=O)cc1 108%
Cc1ccc(NN2C(=O)C=C(c3ccccc3)C2=O)cc1 140%
O=C(N/N=C/c1ccccc1O)c1cccc2ccccc12 110%
CC(C)Nc1ncnc2ccc(Br)cc12 112%
CCc1c(C)nc2c(OC)cccc2c1Cl 110%
Cc1ccc2nc(-c3ccc(NC(=O)c4cccnc4)cc3)oc2c1 114%
C/C(=C\C(=O)c1ccccc1)Nc1cccc(O)c1 110%
COCCNc1nc(N)c([N+](=O)[O-])c(Nc2ccc(F)cc2)n1 105%
COc1ccccc1Nc1nc(NCCC(C)C)nc(N)c1[N+](=O)[O-] 105%
CCC(C)Nc1nc(N)c([N+](=O)[O-])c(Nc2cc(OC)ccc2OC)n1 (centres undefined) 114%
OCCN1CCN(c2ncnc3ccc(Br)cc23)CC1 112%
Cc1ccc2c(C)ccc(O)c2n1 114%
Cc1ccc(-c2cc(C(F)F)nc(S(C)(=O)=O)n2)cc1 121%
CN(C)CCCNc1cc(O)c2ncccc2c1 118%
Nc1ncnc(Nc2cc(Cl)cc(Cl)c2)c1[N+](=O)[O-] 108%
C/C(=C\C(=O)c1ccc(Cl)cc1)Nc1ccc(Br)cc1 105%
Cc1cccc(C)c1Nc1ncnc(N)c1[N+](=O)[O-] 103%
C/C(=N\NC(=O)c1cccc2ccccc12)c1cccnc1 108%
COc1cccc(N/C(C)=C/C(=O)c2ccc(Br)cc2)c1 101%
CC(=O)Nc1ccc(-c2nc3cc(Cl)ccc3o2)cc1 108%
CCCC(=O)Nn1cnc2c(c1=O)C1(CCCC1)Cc1ccccc1-2 105%
O=C(Nc1ccccc1Cl)ON=C1c2ccccc2-c2ccccc21 108%
O=C(O)c1ccc(C=NNC(=O)c2cccc3ccccc23)cc1 103%
CSc1nc(Nc2ccc(Cl)cc2)c(C#N)c(=O)[nH]1 108%
Cc1ccc(NC(=O)O/N=C2\CCCCC2c2ccc([N+](=O)[O-])cc2[N+](=O)[O-])cc1 (centres undefined) 105%
COc1ccc(OC)c2c(=O)cc(C(=O)O)[nH]c12 105%
O=C(/C=C/Nc1cccc(O)c1)c1ccccc1 112%
COc1ccc(NC(=O)ON=C2c3ccccc3-c3ccccc32)cc1 105%
Nc1c(C(=O)O)ccc2c1C(=O)c1ccccc1C2=O 127%

GFP response vs DMSO, active:
Oc1c(Cl)cc(Cl)c2cccnc12 181%
